USP8 block: blocks human USP8 ubiquitin-rhodamine cleavage | P40818 | purified USP8, Ub-rhodamine cleavage fluorescence, 30 min | inhibition, % at 20 µM | hit rate 4.2% among 47,000 | AID 1645853
USP10 inh: human USP10 deubiquitinase inhibition; Q14694; purified USP10, Ub-rhodamine fluorescence, 60 min; inhibition, % at 20 µM; hit rate 1.1% among 47,000; AID 1645856
Target sequence (Q14694 whole entry, looked up): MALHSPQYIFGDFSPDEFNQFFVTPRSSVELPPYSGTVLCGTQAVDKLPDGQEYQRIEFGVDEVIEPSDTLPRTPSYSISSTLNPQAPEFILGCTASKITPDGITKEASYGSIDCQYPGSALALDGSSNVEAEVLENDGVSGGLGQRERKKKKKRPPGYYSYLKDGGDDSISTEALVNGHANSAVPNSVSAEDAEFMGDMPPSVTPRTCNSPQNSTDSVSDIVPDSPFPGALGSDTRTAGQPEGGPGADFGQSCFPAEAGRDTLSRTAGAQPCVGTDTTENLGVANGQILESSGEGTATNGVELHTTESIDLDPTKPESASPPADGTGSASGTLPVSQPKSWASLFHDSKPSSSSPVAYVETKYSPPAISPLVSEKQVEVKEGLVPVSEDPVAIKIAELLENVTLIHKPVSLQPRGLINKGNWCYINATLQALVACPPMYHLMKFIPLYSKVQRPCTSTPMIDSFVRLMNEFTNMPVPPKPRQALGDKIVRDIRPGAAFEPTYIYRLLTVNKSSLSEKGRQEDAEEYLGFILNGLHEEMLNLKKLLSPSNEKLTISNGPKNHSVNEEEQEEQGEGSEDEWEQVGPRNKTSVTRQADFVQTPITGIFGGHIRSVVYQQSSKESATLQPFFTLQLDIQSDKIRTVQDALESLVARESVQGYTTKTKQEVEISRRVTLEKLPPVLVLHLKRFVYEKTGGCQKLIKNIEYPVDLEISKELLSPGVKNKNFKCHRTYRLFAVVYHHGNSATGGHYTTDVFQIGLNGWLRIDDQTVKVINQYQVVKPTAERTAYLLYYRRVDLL
USP7 inh: inhibitors of human USP7 deubiquitinase | Q93009 | purified USP7, Ub-rhodamine cleavage fluorescence | inhibition, % at 20 µM | hit rate 0.3% among 47,000 | AID 1645854
UCHL1 inh: human UCHL1 deubiquitinase inhibition; inhibition, % at 20 µM; purified UCHL1, Ub-rhodamine cleavage fluorescence; hit rate 0.2% among 47,000; AID 1645859
* hit, by the source's call; . = no result shown. The list is not random: actives were taken first. Their share in the collection is about 5%. No stated cut-off is given here; in the data, active means inhibition above about 30%; inactive means the rest.

SMILES | USP8 block | USP10 inh | USP7 inh | UCHL1 inh
O=C(OCC(=O)c1c[nH]c2ccccc12)c1ccc2c(=O)n3c(nc2c1)CCCCC3 | -64 | -3 | -37 | -45
C/C(=C\c1ccccc1)CN1CCC(O)(c2ccc(C)cc2)CC1 | 34* | 2 | -1 | 4
Cc1cc(C)n(CCCC(=O)N2CCC3(CC2)OCCc2cnc(C)nc23)n1 | -2 | -1 | 0 | -6
Cc1ccc(-c2nnc([C@H]3CCN(Cc4ccco4)C3)o2)cc1 | 9 | -4 | -21 | -21
Cc1ccc(C(=O)Nc2ncnc3oc(-c4ccccc4)c(-c4ccccc4)c23)cc1 | 61* | 8 | 7 | 7
COc1ccc(NC(=O)c2ccccc2OCC(=O)Nc2ccccc2C(F)(F)F)c(C)c1 | 52* | 5 | 0 | -1
Cc1ccc(S(=O)(=O)c2nnn3c2nc(NCc2ccco2)c2sccc23)cc1 | 32* | 1 | 0 | -2
COc1ccc(C2NC(=O)NC(C)=C2C(=O)OC2CCCC2)cc1OC (stereo unspecified) | 35* | 0 | -5 | -2
CCCc1cc(=O)[nH]c(N2CCN(c3ccccc3OC)CC2)n1 | 1 | 4 | -2 | 1
Cn1cc(C(=O)N2CCCCC2c2nnc(-c3nccc4ccccc34)o2)cn1 (stereo unspecified) | -90 | -1 | -1 | -5
CSC1SCC2C(=O)N(C)C(C(C)C(C)C)C(=O)OCC(NC(=O)c3cnc4ccccc4n3)C(=O)NC(C)C(=O)N(C)C1C(=O)N(C)C(C(C)C(C)C)C(=O)OCC(NC(=O)c1cnc3ccccc3n1)C(=O)NC(C)C(=O)N2C (stereo unspecified) | 14 | 38* | 18 | 7
Brc1ccc(C2=CC(c3cccs3)n3c(nc4ccccc43)N2)s1 (stereo unspecified) | 42* | -3 | -74 | -59
CCN1CCc2nc(NC(=O)CCCOc3ccc(C(C)=O)cc3)sc2C1 | -23 | -5 | 2 | 4
CCOc1ccc(-c2nnc(NC(=O)C3CCN(S(=O)(=O)c4ccc5c(c4)CCC5)CC3)o2)cc1 | -120 | 44* | 23 | 9
Cc1ccccc1S(=O)(=O)N1CC[C@@H]2[C@H](CC1)N(C)CCS2(=O)=O | 1 | 2 | -2 | 1
Nc1nc(SCc2ccc([N+](=O)[O-])cc2)[nH]c(=O)c1NC(=O)c1ccco1 | 39* | 24 | 13 | 2
Cc1nn(C)cc1C(C(=O)NC1CCCCC1)N(C(=O)CN1C(=O)c2ccccc2S1(=O)=O)c1ccc2c(c1)OCO2 (stereo unspecified) | 16 | 40* | 19 | 12
Cc1ccc(CNC(=O)c2c(O)c3cccc4c3n(c2=O)CC4)cc1 | 59* | 0 | -1 | -1
Cc1ccc(C(=O)NC(C)c2nc3ccccc3n2CC(=O)N2CCc3ccccc32)cc1 (stereo unspecified) | 63* | 7 | -13 | 7
CCN1CCc2nc(-c3ccc(F)cc3)n(CC(=O)N(CC)c3ccccc3)c(=O)c2C1 | 48* | -3 | 0 | -1
COc1cccc(-n2cnc3cc(C(=O)NCc4ccncc4)ccc3c2=O)c1 | 58* | 1 | 0 | 0
O=C(NCc1ccccc1)Nc1cccc2ccccc12 | 95* | 10 | -11 | 2
c1cc(N2CCOCC2)ncc1-c1noc(CN2CCCCCC2)n1 | -48 | -8 | -8 | 0
O=C(c1ccccc1F)N1CCC2(CCCN2CC2CC2)CC1 | -1 | 1 | 1 | 0
Cc1c(-c2nc(-c3ccccc3Cl)no2)nnn1-c1cccc(F)c1 | 28 | 38* | 8 | 3
SMILES | USP8 block | USP10 inh | USP7 inh | UCHL1 inh
Cc1cc(F)ccc1N1C(=O)CN(S(C)(=O)=O)CC1(C)C(=O)NC1CCCC1 (stereo unspecified) | 9 | 4 | 2 | -2
CCOC(=O)c1sc(NC(=O)c2cc(-c3ccc(OC)cc3)nc3ccccc23)nc1C | -4 | 1 | 8 | 3
Cc1cnnn1-c1ccc(C(=O)Nc2ccc(Cl)cc2Cl)cc1 | 59* | 7 | 6 | 3
C[C@H]1CCC[C@]2(C)C[C@H]3OC(=O)C(CN4CCc5ccccc5C4)[C@H]3C=C12 (stereo partly specified) | -4 | 12 | 4 | 0
Cn1ccc(CN2CCc3ccccc32)cc1=O | 51* | -1 | -14 | -12
Cc1ccc(NC(=O)CN2c3ccccc3S(=O)(=O)c3ccccc32)c(C)c1 | 0 | -1 | 7 | 3
COc1ccc(NCc2nc3ccccc3n2Cc2ccccc2)cc1 | 90* | -3 | -25 | 3
C#CCNC(=O)CC[C@H]1CNC(=O)[C@@H]2[C@@H](CCN2CC2CC2)N1C | 6 | 1 | 1 | 0
Cc1cc(C(=O)N2CCCCC2)c2c(=O)n(Cc3ccc(F)cc3)c(=O)n(C)c2n1 | -9 | -2 | -32 | 0
COc1ccc(C(C)C)cc1S(=O)(=O)Nc1cccc(C)n1 | 14 | 0 | 6 | 6
Cc1nc(SCC(=O)NC(C)c2ccccc2)c2oc3ccccc3c2n1 (stereo unspecified) | 11 | 40* | 4 | 2
COc1ccc(S(=O)(=O)N2CCN(C(=O)c3cnc4ccccc4n3)CC2)cc1OC | 61* | -2 | -13 | -2
COc1ccccc1CNC(=O)CCCCn1c(=O)c2ccccc2n(Cc2ccccc2C#N)c1=O | 0 | 28 | 1 | 1
Cc1nn(-c2ccccc2)c2[nH]c(=O)c(CNc3ccccc3)cc12 | 4 | 3 | 8 | 0
CC1=C(C(=O)c2ccc(Cl)cc2)C(c2ccc(C(C)C)cc2)NC(=O)N1 (stereo unspecified) | 73* | -5 | -36 | -2
COC(=O)c1ccc2c(=O)n(CCCCCC(=O)NCCc3ccc(S(N)(=O)=O)cc3)c(=O)[nH]c2c1 | 82* | 37* | 20 | 6
CC(C)OC(=O)c1cc2c(ccn2-c2ccc(F)cc2)n1CC(=O)N(C)C1CCCCC1 | 60* | -1 | 2 | 0
O=C(Nc1ccccc1)c1ccnc(Nc2ccc(F)cc2)c1 | 40* | 1 | -6 | 0
Cc1ccccc1OCCN1C(=O)C2CN(C(N)=O)CCN2C1=O (stereo unspecified) | 42* | 6 | 2 | 4
Cc1cccc(OCC(=O)Nc2ccc3c(c2)NC(=O)CO3)c1 | 0 | 2 | 7 | 3
COc1cccc(NC(=O)CCc2nnc3n(CCCOC(C)C)c(=O)c4ccccc4n23)c1 | 81* | 4 | . | 4
CC(=O)Nc1cc(C(=O)NC(C)c2ccccc2)c2ccc(C)nc2c1 (stereo unspecified) | 11 | -6 | -9 | -2
O=C(COc1ccc(F)cc1)Nc1noc(-c2ccccc2)n1 | 24 | 2 | 6 | 2
COc1ccc(OCc2nc(-c3ccc(N4CCCCCC4)nc3)no2)cc1 | 44* | -5 | 0 | -5
O=C(/C=C/c1cccc([N+](=O)[O-])c1)Nc1nc2n(n1)C(c1ccccc1)CC(=O)N2 (stereo unspecified) | -50 | 25 | 10 | 5
Cc1ccc(CNC(=O)CCc2c(C)nn(-c3cc(N4CCOCC4)ncn3)c2C)o1 | -20 | -4 | 0 | -3
O=C(Cc1ccccc1)N1CCc2nc(C(=O)N3CCCC3)sc2CC1 | 19 | -3 | 2 | 1
Cc1cccc(NC(=O)CNC(=O)c2ccc(-c3noc(C4CCCC4)n3)cc2)c1C | 0 | 59* | 18 | 3
Clc1ccc2c(Oc3ccc(Br)cc3)ncnc2c1 | 10 | 5 | 8 | -1
Cc1cccc(CNC(=O)Cn2cnc3c(c(C)c(C)n3-c3ccccc3)c2=O)c1 | 36* | 18 | 11 | 6

Source: PubChem BioAssay (Buhrlage Lab, Dana-Farber Cancer Institute and Novartis Institutes for BioMedical Research (Cambridge, Mass))
